# KCNH2 WT inh = inhibitors of human wildtype KCNH2 potassium channel; 340,000 tested, 0.37% active; activity change, % at 1.84 µM; Q12809; U2OS, BacMam KCNH2, thallium flux FluxOr; hits give low values; AID 720551;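 active = maximum activity change below -70%; inconclusive = maximum activity change between -70% and -50%; inactive = maximum activity change above -50%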; also: % is scaled to controls: 0 for no effect and ±100 for the full control effect
# Target sequence (Q12809 whole entry, looked up): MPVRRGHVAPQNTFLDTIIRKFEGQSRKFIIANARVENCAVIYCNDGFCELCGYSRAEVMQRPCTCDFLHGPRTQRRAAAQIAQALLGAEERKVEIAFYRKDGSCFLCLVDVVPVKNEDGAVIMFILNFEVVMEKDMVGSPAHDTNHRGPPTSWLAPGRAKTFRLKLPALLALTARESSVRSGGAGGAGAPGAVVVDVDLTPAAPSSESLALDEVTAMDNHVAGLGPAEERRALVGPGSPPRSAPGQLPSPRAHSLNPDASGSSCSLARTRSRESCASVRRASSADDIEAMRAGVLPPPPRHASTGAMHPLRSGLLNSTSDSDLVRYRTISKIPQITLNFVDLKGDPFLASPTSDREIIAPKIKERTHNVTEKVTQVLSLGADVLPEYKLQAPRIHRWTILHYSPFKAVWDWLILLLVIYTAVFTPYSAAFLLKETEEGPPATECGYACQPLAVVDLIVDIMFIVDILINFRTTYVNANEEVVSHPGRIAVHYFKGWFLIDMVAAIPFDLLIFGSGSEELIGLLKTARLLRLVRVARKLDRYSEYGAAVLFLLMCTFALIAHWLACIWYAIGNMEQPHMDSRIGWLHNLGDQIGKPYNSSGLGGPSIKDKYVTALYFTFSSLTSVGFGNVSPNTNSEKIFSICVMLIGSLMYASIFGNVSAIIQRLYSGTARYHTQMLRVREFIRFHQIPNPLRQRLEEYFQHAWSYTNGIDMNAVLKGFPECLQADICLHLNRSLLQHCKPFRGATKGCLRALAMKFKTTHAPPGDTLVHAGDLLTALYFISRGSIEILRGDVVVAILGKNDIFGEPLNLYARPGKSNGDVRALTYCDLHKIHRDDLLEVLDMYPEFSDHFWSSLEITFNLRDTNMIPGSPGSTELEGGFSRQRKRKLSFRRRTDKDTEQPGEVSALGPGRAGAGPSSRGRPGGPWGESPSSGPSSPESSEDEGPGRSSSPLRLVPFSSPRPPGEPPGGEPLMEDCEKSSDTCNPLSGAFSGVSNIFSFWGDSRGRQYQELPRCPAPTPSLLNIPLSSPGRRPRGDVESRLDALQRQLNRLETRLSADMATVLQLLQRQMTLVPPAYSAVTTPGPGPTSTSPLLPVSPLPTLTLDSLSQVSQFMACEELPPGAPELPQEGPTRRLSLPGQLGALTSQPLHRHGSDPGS
#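 U2OS cells transduced with wild-type KCNH2 virus are loaded with FluxOr dye for 45 min, and thallium flux is measured in kinetic reads before and after stimulation buffer. Rate constants are normalized to DMSO controls.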
# A-T KAP1 phos = potential ataxia-telangiectasia treatment; F2112 A-T fibroblasts, KAP-1 phosphorylation AlphaLISA; neocarzinostatin DNA damage 30 min before lysis; Potency, µM (highest dose often 57.5 µM), for inactives: at the highest dose activation, actives largely listed as activators; 320,000 tested, 0.19% active; AID 485349; also: potency is read from the fitted curve at half-maximal effect; % of control where 0% means no effect; nearly all actives have a fitted effect of over 45% in size
#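 ATM-like activity read as KAP-1 phosphorylation via AlphaLISA donor/acceptor antibody pairs after lysis and 6 hr at 25C. Cells were ATM-null patient fibroblasts (F2112, hTERT), dosed 60 min, then exposed to the DSB inducer NCS for 30 min.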
# ALOX12 inh = blocks human arachidonate 12S-lipoxygenase; 580,000 tested, 1.1% active; Potency, µM (top dose mostly 108 µM), without a hit: top-dose activity change, negative = inhibition, actives largely listed as inhibitors; purified 12hLO, xylenol orange hydroperoxide absorbance; AID 1671190; P18054; also: potency is read from the fitted curve at half-maximal effect; % is scaled to controls: 0 for no effect and ±100 for the full control effect
#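 Hydroperoxide product was detected by ferrous iron/xylenol orange as the 573 to 405 nm absorbance ratio. Arachidonic acid at 40 uM (final) was turned over for 30 min at room temperature by 150 nM human 12hLO, pH 7.0 Hepes buffer, after 15 min compound preincubation.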
# KCNH2 3.1 inh = blocks the human KCNH2 3.1 channel isoform | U2OS KCNH2 3.1, thallium flux FluxOr; hits give low values | activity change, % (tested at about 1.8 µM) | 340,000 tested, 0.95% active | AID 720553;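 active = maximum activity change below -70%; inconclusive = maximum activity change from -70% to -50%; inactive = maximum activity change above -50%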;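 also: thallium influx rate constant from kinetic fluorescence after stimulation buffer; % is scaled to controls: 0 for no effect and ±100 for the full control effect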
#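 Normalized rate constant (relative to positive and negative DMSO controls) derived from a 2 min kinetic fluorescence read after stimulation; U2OS cells expressing the 3.1 isoform via virus at 1.77 x 10^8 /mL.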
# An asterisk follows results filed as active; i = inactive; u = inconclusive; x = no result given; [ ] = dose if it differs, or a comment. In the library only some 1.8% were active in any assay of this set; here they are far more common. Unless noted, calls follow the shape of the dose curve; as a rule, active = well fitted curve in the direction sought with a large enough effect; inconclusive = small, poorly fitted or top-dose-only effect, or another doubt; inactive = no such curve, though single readings can be large; an effect the other way counts as inactive or inconclusive.
SMILES,KCNH2 WT inh,A-T KAP1 phos,ALOX12 inh,KCNH2 3.1 inh
COc1ccc2[nH]c(=O)c(-c3nnn(-c4ccc(F)cc4)n3)cc2c1,-7,x,10µM*,5
COc1ccc(F)cc1-c1cccc(CN)c1,x,x,2%[12.5 µM],x
CCOC(=O)NNC(=S)NCC1CCCO1 (stereo unspecified),x,x,6.3µM*,x
O=C(O)C1CC(=O)N(c2ccc(S(=O)(=O)Nc3cc(F)cc(F)c3)cc2)C1 (stereo unspecified),x,x,-26%,x
CCC(CC)C(=O)N1CC2CC(C1)[C@H]1CCCC(=O)N1C2 (stereo partly specified),x,x,2%,x
CCOC(=O)C1(CCOc2ccccc2)CCN(Cc2ccc(OCCO)cc2)CC1,-77*,3%,14%,-110*
O=C(C1CCCC1)N1CCC2(CC1)NC(=O)N(c1ccccc1)N2,x,x,2.8µM*,x
Cc1noc2c(NCC3CCOCC3)cc(-c3ccc(F)cc3)nc12,x,x,56µM*,x
COc1ccc2c3c(n(C)c2c1)[C@H](CO)N(C(=O)Cc1ccccc1)CC31CCN(C(=O)Cc2ccccc2)CC1,x,x,-17%,x
O=c1c(-c2ccccc2)nc2ccccc2n1C(c1ccccn1)c1nc2ccccc2[nH]1 (stereo unspecified),x,x,-27%,x
Nc1cc(=O)[nH]c(SCC(=O)N2N=C(c3ccc(Cl)cc3)CC2c2ccco2)n1 (stereo unspecified),3,3%,40µM*,3
CCCOc1ccc(C(C)NC(=O)c2snnc2CC)cc1OC (stereo unspecified),x,x,29%,x
Fc1ccc(/C=N/NC(=S)Nc2ccc(Cl)cc2Cl)cc1,-8,7.1µM*,8%,7
CCc1ccccc1NC(=O)Cn1nc(C)c2ccccc21,x,x,38%,x
CCOC(=O)c1sc2ncn(CC(=O)NCC3CCCO3)c(=O)c2c1C (stereo unspecified),-4,2%,0%,-180*
C[C@H]1CN([C@@H](C)CO)S(=O)(=O)c2ccc(C#CC3CC3)cc2O[C@H]1CN(C)C(=O)c1cccnc1,7,x,u,-2
CCCn1nnnc1CN1CCCC1c1ccc(OC)c(OC)c1 (stereo unspecified),x,x,10%,x
O=C(CCc1nc2ccccc2[nH]1)NCc1ccc2c(c1)OCO2,-13,-4%,16%,-3
C=CCN1CCN(C(=O)C2N(C(C)C)C(=O)C23CCCCC3)CC1 (stereo unspecified),x,x,4%,x
CC(C)C[C@@H](CN(C)N=O)N(C[C@H](Cc1ccccc1)N(CCc1ccccc1)N=O)N=O,2,13%,6%,-3
CCCOc1cccc(-c2cc(C(=O)NNC(=S)NCC)c3ccccc3n2)c1,5,-6%,25µM*,-19
N#Cc1ccc(NC(=O)c2ccc3c(c2)OCCCO3)cc1,x,x,-19%,x
COc1ccc(/C=C(/C(=O)c2ccccc2)c2nc3ccccc3s2)cc1,x,x,3%,x
O=C(c1cccc([N+](=O)[O-])c1)N1CCc2ccccc21,8,-6%,-14%,-3
CNC(=S)N/N=C/c1ccc(SC)cc1,x,x,14µM*,x
SMILES,KCNH2 WT inh,A-T KAP1 phos,ALOX12 inh,KCNH2 3.1 inh
Cc1ccc(OC2(C(=O)N3CCCC3c3nccs3)CCNCC2)cc1 (stereo unspecified),x,x,18µM*,x
COc1cccc(-c2nc(CS(=O)(=O)CC(=O)Nc3c(C)cc(C)cc3C)c(C)o2)c1,x,x,-28%,x
OCCOCCNc1ncnc2nc[nH]c12,-4,8%,0%,-207*
Cc1ccc(CNS(=O)(=O)c2ccc(-c3cnc(C4CC4)o3)cc2)cc1,-14,8%,-13%,-89*
O=C1CCSc2ccc3ccccc3c21,x,x,5%,x
CCOC(=O)C(=NC1CCCCC1)NNc1cccc(C(F)(F)F)c1,0,u,50µM*,-7
Cc1ccc(NC(=O)c2ncn(CCCN3CCN(Cc4cccc5ccccc45)CC3)n2)cc1C,-12,x,-57%,-72*
CC(Nc1ccc([N+](=O)[O-])cn1)c1ccc(Cl)cc1Cl (stereo unspecified),x,x,56µM*,x
Cc1ccc(S(=O)(=O)N2CCC(C(=O)OC(C)C(=O)N3CCOCC3)CC2)cc1 (stereo unspecified),-5,3%,-21%,1
CC(C)COc1cc(=O)n2c(c1C(=O)NCc1ccccc1F)CCCCC2,x,x,13%,x
Cc1cc(Oc2ccccc2)nc(-c2ccccc2)n1,9,18µM*,12%,7
Cc1ccc(N/N=C/c2ccc(Cl)c(Cl)c2)cc1,x,x,16µM*,x
CC(C)=C1C(=O)NN(c2ccc(C)c(Cl)c2)C1=O,4,-4%,50µM*,7
CCN(C(=O)c1cccs1)C1CC1,x,x,-16%,x
CCOc1ccc(C(=O)NC(=S)Nc2ccc(N3CCC(C)CC3)cc2)cc1[N+](=O)[O-],4,-2%,5%,-29
Cc1cccc(C)c1OC1CN(c2cc(C3CC(O)C3)nc(N)n2)C1 (stereo unspecified),x,x,60%,x
COCCOCC(=O)N1CCCN(S(=O)(=O)c2ccccc2)CCC(=O)NCC1,x,x,12%,x
C=CCNc1oc(/C=C/c2cccs2)nc1C#N,x,x,18µM*,x
CC(C)NC(=O)c1ccc(I)c(Br)c1,x,x,3%,x
CCCCNCc1ccc(F)cc1,x,x,1%,x
CC(C)n1cc(CN2CCCC(C(=O)Nc3cccc(-c4cc5ccccc5[nH]4)c3)C2)cn1 (stereo unspecified),-19,-2%,2%,-95*
CCOc1ccccc1OCc1nn2c(C3COc4ccccc4O3)nnc2s1 (stereo unspecified),x,x,7.1µM*,x
Cc1nnc(NC(=O)Nc2ccc(C)c(C)c2)s1,x,x,8%,x
C=CCN1C(c2ccccc2)=CS/C1=C(\C#N)c1nnc2n1CCCCC2,-2,-12%,-22%,-17
COc1ccccc1N1CCN(Cc2cc(Br)c(O)c3ncccc23)CC1,-6,-4%,35µM*,-2
Cc1nnc(NC(=O)c2ccc3c(ccn3Cc3ccccc3)c2)s1,x,x,10%,x
CCCC(=O)NCCNC(=O)CC1CCCCC1,x,x,3%,x
COc1ccccc1CC(O)CC1c2c(cc3c(c2OC)OCO3)CCN1C (stereo unspecified),23,x,-2%,-1
COc1ccc(OC)c(CN2CCCn3nc(C)c(-c4cccnc4N4CCOCC4)c32)c1,x,x,24%,x

# Source: PubChem BioAssay
